Compound activity (PubChem)
Rows were chosen to be rich in hits. Some 10% of all compounds tested hit in one or more screens of this group.
HP1b binding inh = HTS for Inhibitors of HP1-beta Chromodomain Interactions with Methylated Histone Tails; Chromobox protein homolog 1 (Homo sapiens), P83916; AlphaScreen HP1-beta / biotin-H3K9me3 peptide binding; Potency, µM (top dose mostly 114 µM), most hits filed as inhibitors; 0.56% of 390,000 active; AID 540317, 2011; further: nearly all actives have a fitted effect of over 70% in size
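Compound inhibition of the preformed complex between 50 nM HP1-beta and 50 nM biotinylated H3K9me3 peptide was read by AlphaScreen. Buffer was PBS pH 7.4 with 0.01% Tween-20. Incubations ran 30 min at room temperature, with 10 ug/mL donor/acceptor beads.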
G9a inh-1 = qHTS Assay for Inhibitors of Histone Lysine Methyltransferase G9a; Histone-lysine N-methyltransferase EHMT2 (Homo sapiens), Q96KQ7; G9a H3K9 monomethylation, AlphaScreen, 2 h; Potency, µM (highest dose often 102 µM), most hits filed as inhibitors; 8.8% of 350,000 active; AID 504332, 2011; further: nearly all actives have a fitted effect of over 75% in size
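Compounds were preincubated with 20 nM G9a for 15 min, after which biotinylated H3K9 peptide (500 nM) and SAM (20 uM) started a 2 h room-temperature reaction. Monomethylated product was quantified by antibody-based AlphaScreen chemiluminescence.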
JMJD2A Tudor inh = qHTS Assay for Inhibitors of JMJD2A-Tudor Domain; Potency, µM (series often up to 114 µM), usual class: inhibitors; AlphaScreen JMJD2A-Tudor / H3K4me3 peptide binding; 4.4% of 390,000 active; AID 504339, 2011; further: nearly all actives have a fitted effect of over 50% in size
GLS inh = qHTS for Inhibitors of Glutaminase (GLS); GLS enzymatic activity, qHTS titration; 0.21% of 410,000 active; Glutaminase kidney isoform, mitochondrial (Homo sapiens), O94925; Potency, µM (highest dose often 45.5 µM), hits mostly inhibitors; AID 624170, 2012
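Two-point fluorescence kinetic (t0, 30 min RT) for hKGA; glutamate detected via glutamate oxidase–HRP–Amplex Red. Substrate: 1 mM L-glutamine solution; buffer 45 mM KH2PO4, pH 8.2.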
BAZ2B block = qHTS Assay for Inhibitors of BAZ2B; Bromodomain adjacent to zinc finger domain protein 2B (Homo sapiens), Q9UIF8; AlphaScreen BAZ2B-H3K14Ac peptide displacement; Potency, µM (titrated, usually from 114 µM), actives largely listed as inhibitors; 4.4% of 360,000 active; AID 504333, 2011; further: nearly all actives have a fitted effect of over 60% in size
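BAZ2B 50 nM plus b-H3(5-23)K14Ac 50 nM, PBS pH 7.4/0.01% Tween-20, 30 min RT; compound added (max 110 uM), 30 min RT; streptavidin donor/Ni-chelate acceptor beads 10 ug/mL final, 20 min dark; AlphaScreen read.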
JMJD2E confirm = Confirmation qHTS Assay for Inhibitors of Human Jumonji Domain Containing 2E (JMJD2E); Potency, µM (series often up to 56.8 µM), usual class: inhibitors; 93% of 140 active; AID 2677, 2010; shares compounds with JMJD2A Tudor inh; Recombinant JMJD2E, FDH-coupled NADH fluorescence (FDH is formaldehyde dehydrogenase)
Target sequence (B2RXH2 1-337 limits assumed): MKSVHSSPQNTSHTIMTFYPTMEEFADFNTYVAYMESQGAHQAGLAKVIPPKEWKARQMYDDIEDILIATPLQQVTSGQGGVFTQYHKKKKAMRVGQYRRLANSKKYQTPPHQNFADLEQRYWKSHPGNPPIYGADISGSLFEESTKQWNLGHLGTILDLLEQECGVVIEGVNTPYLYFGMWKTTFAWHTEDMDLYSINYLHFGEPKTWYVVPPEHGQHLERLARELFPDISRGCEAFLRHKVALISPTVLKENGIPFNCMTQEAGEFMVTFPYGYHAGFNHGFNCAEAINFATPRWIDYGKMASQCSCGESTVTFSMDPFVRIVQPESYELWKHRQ
FDH counter = Counterscreen for JMJD2E Inhibitors: qHTS Assay for Inhibitors of Formaldehyde Dehydrogenase (FDH); 10% of 140 active; Potency, µM (series often up to 56.7 µM), most hits filed as inhibitors; FDH enzyme assay, NADH fluorescence kinetic; shares compounds with JMJD2A Tudor inh
G9a inh-2 = qHTS Assay for Inhibitors of Histone Lysine Methyltransferase G9a: Hit Confirmation; shares compounds with JMJD2A Tudor inh; AID 588344, 2011; 89% of 370 active; Potency, µM, hits mostly inhibitors; G9a H3K9 monomethylation, AlphaScreen, 2 h; further: nearly all actives have a fitted effect of over 65% in size
RGS4 inh = qHTS for Inhibitors of Regulator of G Protein Signaling(RGS) 4: Hit Validation; shares compounds with JMJD2A Tudor inh; RGS4 GAP activity, Transcreener GDP fluorescence polarization; Potency, µM, hits mostly inhibitors; 80% of 25 active
Large screens that a line does not name were inactive (follow-up assays come after a bar, where shown). The call rests on the fitted dose curve; in most records, active means well fitted curve in the direction sought with a large enough effect; inconclusive means small, poorly fitted or top-dose-only effect, or another doubt; inactive means no such curve, though single readings can be large; an effect the other way counts as inactive or inconclusive.

Cc1cc2cc(C(c3nnnn3Cc3ccco3)N3CCc4ccccc43)c(=O)[nH]c2cc1C (stereo not given)	G9a inh-1 11.2µM, JMJD2A Tudor inh inconclusive, BAZ2B block inconclusive | RGS4 inh 6.7
CC(=O)Nc1ccc(S(=O)(=O)N2CCN(Cc3csc(C)n3)CC2)cc1	none
Cn1ccc2c(/C=C/c3ccc(F)cc3)cc3c(c21)C1CCC3O1 (stereo not given)	none (no result: HP1b binding inh, G9a inh-1, JMJD2A Tudor inh, BAZ2B block)
CCC(C)C(=O)Nc1nc(-c2ccc3c(c2)NC(=O)CO3)cs1 (stereo not given)	HP1b binding inh inconclusive, G9a inh-1 inconclusive
C[C@H](CO)N1C[C@H](C)[C@@H](CN(C)S(=O)(=O)c2cccs2)Oc2c(NC(=O)CCC(F)(F)F)cccc2C1=O	none (no result: G9a inh-1, BAZ2B block)
O=C(CC1Sc2ncnn2C1=O)Nc1ccc(Cl)cc1 (stereo not given)	G9a inh-1 2.51µM, JMJD2A Tudor inh inconclusive | JMJD2E confirm 2µM | FDH counter 0.251µM | G9a inh-2 inconclusive
Oc1ccccc1C=NC1=NN(c2cccc(C(F)(F)F)c2)CC1	G9a inh-1 1µM, JMJD2A Tudor inh inconclusive, BAZ2B block inconclusive | G9a inh-2 0.796
Cc1ccc(S(=O)(=O)N2CCC(C(=O)NCCCn3ccnc3)CC2)cc1	G9a inh-1 inconclusive
Cc1ccc(S(=O)(=O)N2CCC(C(=O)OC(C)C(=O)N3CCOCC3)CC2)cc1 (stereo not given)	JMJD2A Tudor inh inconclusive
CCC(=O)O[C@@H]1[C@H](C)O[C@H](O[C@H]2[C@@H](N(C)C)[C@H](O)[C@@H](O[C@@H]3[C@@H](CC=O)C[C@@H](C)[C@@H](O)/C=C\C=C/C[C@@H](C)OC(=O)C[C@@H](OC(=O)CC)[C@H]3OC)O[C@H]2C)C[C@]1(C)O	none (no result: HP1b binding inh, JMJD2A Tudor inh, BAZ2B block)
CCc1nc2ccc(C(=O)NCc3ccc4c(c3)OCO4)cn2c1N(C)Cc1cccs1	none (no result: HP1b binding inh, G9a inh-1, JMJD2A Tudor inh, BAZ2B block)
COc1ccccc1NC(=O)c1cnc(SCC(=O)NCC2CCCO2)n(C)c1=O (stereo not given)	none
O=C(NCc1ccccc1)c1ccc(CN2CCC(Cc3ccccc3)CC2)cc1	none
CCc1cccc(C)c1NC(=O)c1cccc(N(C)C)c1	G9a inh-1 inconclusive, BAZ2B block 89.1µM | G9a inh-2 8.91
Clc1cccc(Cl)c1CNc1ccc(N2CCCC2)cc1	HP1b binding inh 17.8µM, G9a inh-1 1.78µM, JMJD2A Tudor inh 17.8µM, GLS inh 7.08µM, BAZ2B block 20µM | G9a inh-2 3.99 | RGS4 inh 9.47
Cc1ccc(CNC(=O)CN2C(=O)COc3ccc(S(=O)(=O)N4CCC(C)CC4)cc32)cc1	G9a inh-1 inconclusive | G9a inh-2 inconclusive
CCOC(=O)c1ccc(NC(=O)CC2Sc3ncnn3C2=O)cc1 (stereo not given)	HP1b binding inh inconclusive, G9a inh-1 2.24µM, JMJD2A Tudor inh 7.94µM | JMJD2E confirm 2µM | FDH counter 0.159µM | G9a inh-2 0.564
COc1ccc(NC(=O)CC2Sc3ncnn3C2=O)cc1 (stereo not given)	G9a inh-1 1.41µM, JMJD2A Tudor inh inconclusive | JMJD2E confirm 3.16µM | FDH counter 0.282µM | G9a inh-2 0.632
Cc1cccc(NC(=O)c2c(NC(=O)c3ccccc3)sc3c2CCCC3)c1	G9a inh-1 1.26µM, JMJD2A Tudor inh 79.4µM, BAZ2B block 56.2µM | G9a inh-2 2
